Structures can show the parent of a compound that is named as a salt.

Conditions in all cases: 10 µM; exposure time 6 h
Assay [1] concerns Danio rerio larvae (5 dpf). The experiment in a line: difference in excitability vs DMSO (percentage points); higher = more excitable than DMSO. The method, boiled down: (§1)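 Wild-type zebrafish larvae at 5 dpf were kept in 96-well plates and exposed for 6 h to 100 µL egg water holding library compound at a final concentration of 10 µM. From 3 h into exposure, the plates were held at 28.5 ℃ and photographed every 6 s through a 3-h programme of moving lines and 100 ms, 400Hz tones. Each behaviour was scored by Z-LaP Tracker, a DeepLabCut model, and averaged over 48 larvae per compound. Every value gives the compound mean minus the vehicle control mean, in percentage points.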

In assay [2] the test system is Danio rerio larvae (5 dpf). The experiment in a line: difference in startle response vs DMSO (percentage points); higher = stronger startle than DMSO. In a few lines: as §1
The test system of assay [3] is Danio rerio larvae (5 dpf). The experiment in a line: difference in activity during first hour vs DMSO (percentage points); higher = more activity than DMSO. The method, boiled down: as §1
Assay [4] deals with Danio rerio larvae (5 dpf). The experiment in a line: difference in habituation to acoustic stimuli vs DMSO (percentage points); higher = more habituation than DMSO. The method, boiled down:
as §1

In assay [5] the test system is Danio rerio larvae (5 dpf). As to the kind of experiment: difference in combined optomotor response to red, green and blue moving lines vs DMSO (percentage points); higher = stronger optomotor response than DMSO. In a few lines: as §1

On to `COc1cc([C@@H]2c3cc4c(cc3[C@@H](O[C@@H]3O[C@@H]5CO[C@@H](C)O[C@H]5[C@H](O)[C@H]3O)[C@H]3COC(=O)[C@H]23)OCO4)cc(OC)c1O` [Etoposide], for which, in assay [1], the difference in excitability was -3.42. Besides, the “difference in startle response” value in assay [2] came out at 2.1. Besides, the “difference in activity during first hour” value in assay [3] was -5.75. For the same molecule, the “difference in habituation to acoustic stimuli” value (“difference in habituation” for short) in assay [4] was found to be 2.55. The difference in assay [5] was -5.33.

In the case of `CNC(=C[N+](=O)[O-])NCCSCc1ccc(CN(C)C)o1` [Ranitidine (hydrochloride)], the difference in excitability in assay [1] was -1.03. The “difference in startle response” value in assay [2] was determined as 4.48. For the same molecule, the “difference in activity during first hour” value in assay [3] stood at 11.1. Moreover, in assay [4], the “difference in habituation” value came to 0.164. Besides, the difference in assay [5] turned out to be 7.87.

`CN(C)C(=O)c1cc2cnc(Nc3ccc(N4CCNCC4)cn3)nc2n1C1CCCC1` returned a difference in excitability in assay [1] of 10.3. Besides, the “difference in startle response” value in assay [2] is -7.97. Also, the “difference in activity during first hour” value in assay [3] stood at 2.64. The “difference in habituation” value in assay [4] was -2.12. In addition, the difference in assay [5] amounted to 0.1.

As to `N=C(N)N/N=C/c1c(Cl)cccc1Cl` [Guanabenz (hydrochloride)], the difference in excitability in assay [1] was 1.72. Moreover, in assay [2], the “difference in startle response” value amounted to 17.3. The “difference in activity during first hour” value in assay [3] was -12.1. For the same molecule, in assay [4], the “difference in habituation” value was determined as 5.15. The difference in assay [5] is 8.58.

In the case of `Nc1nc(=O)c2nc(CNc3ccc(C(=O)N[C@@H](CCC(=O)O)C(=O)O)cc3)cnc2[nH]1` [Folic Acid], the difference in excitability in assay [1] worked out at 7.04. Moreover, in assay [2], the “difference in startle response” value is -0.204. Further, the “difference in activity during first hour” value in assay [3] is 15.5. Further, the “difference in habituation” value in assay [4] was found to be 2.6. In assay [5], the difference worked out at 6.5.

In the case of `CC(C)(C)C(O)/C=C/c1ccc2c(c1)OCO2` (stereo not given) [Stiripentol], in assay [1], the difference in excitability was -5.22. Also, in assay [2], the “difference in startle response” value amounted to 0.0472. Also, the “difference in activity during first hour” value in assay [3] came to 3.85. For the same molecule, the “difference in habituation” value in assay [4] is -4.89. Further, the difference in assay [5] is 7.37.

`CO[C@H]1C(=O)[C@]2(C)[C@@H](OC)C[C@H]3OC[C@@]3(OC(C)=O)[C@H]2[C@H](OC(=O)c2ccccc2)[C@]2(O)C[C@H](OC(=O)[C@H](O)[C@@H](NC(=O)OC(C)(C)C)c3ccccc3)C(C)=C1C2(C)C` [Cabazitaxel] had a difference in excitability in assay [1] of 6.19. The “difference in startle response” value in assay [2] came out at 4.59. Moreover, the “difference in activity during first hour” value in assay [3] was 13.7. For the same molecule, the “difference in habituation” value in assay [4] came to 3.39. The difference in assay [5] came to 2.83.

`CCCCc1nc(Cl)c(CO)n1Cc1ccc(-c2ccccc2-c2nnn[nH]2)cc1` [Losartan (potassium salt)] came in with a difference in excitability in assay [1] of 3.08. Further, the “difference in startle response” value in assay [2] was 0.6. For the same molecule, in assay [3], the “difference in activity during first hour” value amounted to 6.85. In assay [4], the “difference in habituation” value was -4.35. The difference in assay [5] was -1.12.

On to `Cn1nnc2c(C(N)=O)ncn2c1=O` [Temozolomide], for which the difference in excitability in assay [1] was -3.41. For the same molecule, the “difference in startle response” value in assay [2] was found to be 0.671. For the same molecule, the “difference in activity during first hour” value in assay [3] is -3.71. For the same molecule, the “difference in habituation” value in assay [4] was 1.66. In addition, the difference in assay [5] was 5.77.

`CC(C)(C)NCC(O)COc1cccc2c1CCC(=O)N2` (stereo not given) [Carteolol (hydrochloride)] yielded a difference in excitability in assay [1] of 4.97. For the same molecule, in assay [2], the “difference in startle response” value is -3.33. Besides, the “difference in activity during first hour” value in assay [3] was 6.77. The “difference in habituation” value in assay [4] came out at 1.1. In assay [5], the difference was determined as 4.95.

Take `CO/N=C(\C(=O)N[C@@H]1C(=O)N2C(C(=O)O)=C(COC(N)=O)CS[C@H]12)c1ccco1` [Cefuroxime (sodium salt)]: the difference in excitability in assay [1] is 21.1. In addition, in assay [2], the “difference in startle response” value amounted to 5.54. The “difference in activity during first hour” value in assay [3] was -6.92. Also, the “difference in habituation” value in assay [4] is 2.43. Besides, the difference in assay [5] amounted to 10.9.

As for `CC[C@@H]1C(=O)OC[C@@H]1Cc1cncn1C` [(+)-Pilocarpine (hydrochloride)], the difference in excitability in assay [1] stood at 9.24. Also, the “difference in startle response” value in assay [2] was -3.79. The “difference in activity during first hour” value in assay [3] is -22.2. Besides, the “difference in habituation” value in assay [4] worked out at 5.07. Further, the difference in assay [5] is -5.32.

On to `N=C(N)c1ccc(OCCCCCOc2ccc(C(=N)N)cc2)cc1` [Pentamidine], for which, in assay [1], the difference in excitability is 17. Also, in assay [2], the “difference in startle response” value was 5.88. In assay [3], the “difference in activity during first hour” value is -2.12. Besides, in assay [4], the “difference in habituation” value is 0.725. Further, in assay [5], the difference is 5.19.

With `CC(=O)OCC(=O)[C@@]12OC3(CCCC3)O[C@@H]1C[C@H]1[C@@H]3CCC4=CC(=O)C=C[C@]4(C)[C@@]3(F)[C@@H](O)C[C@@]12C` [Amcinonide], the difference in excitability in assay [1] was found to be 8.43. For the same molecule, the “difference in startle response” value in assay [2] amounted to 5.38. Further, in assay [3], the “difference in activity during first hour” value is -7.56. Also, in assay [4], the “difference in habituation” value is -0.863. Moreover, the difference in assay [5] was 4.08.

`CC(C[N+](C)(C)C)OC(N)=O` (stereo not given) [Bethanechol (chloride)]: the difference in excitability in assay [1] is 1.05. In addition, the “difference in startle response” value in assay [2] was -0.356. Also, the “difference in activity during first hour” value in assay [3] was -9.77. In assay [4], the “difference in habituation” value amounted to 0.388. Also, the difference in assay [5] was -6.5.

For the molecule `CC1(C)C[C@@H]1C(=O)N/C(=C\CCCCSC[C@H](N)C(=O)O)C(=O)O` [Cilastatin], the difference in excitability in assay [1] was -5.97. Also, the “difference in startle response” value in assay [2] amounted to 11.7. For the same molecule, in assay [3], the “difference in activity during first hour” value is 15. Further, the “difference in habituation” value in assay [4] was -6.5. Moreover, the difference in assay [5] is 10.5.

`CNCC[C@H](Oc1cccc2ccccc12)c1cccs1` [(S)-Duloxetine (hydrochloride)] showed a difference in excitability in assay [1] of 4.76. For the same molecule, the “difference in startle response” value in assay [2] is -1.86. Further, the “difference in activity during first hour” value in assay [3] was -21. Further, the “difference in habituation” value in assay [4] is -3.34. In assay [5], the difference is -11.3.

With `O=C1c2cccc3c2[C@H](CCC3)CN1[C@@H]1CN2CCC1CC2` [Palonosetron (hydrochloride)], the difference in excitability in assay [1] is 16.7. The “difference in startle response” value in assay [2] is -3.75. Moreover, the “difference in activity during first hour” value in assay [3] is 19.7. Also, the “difference in habituation” value in assay [4] is 2.14. Further, the difference in assay [5] is 4.37.

Molecule `CC1(C)O[C@@H]2C[C@H]3[C@@H]4C[C@H](F)C5=CC(=O)C=C[C@]5(C)[C@H]4[C@@H](O)C[C@]3(C)[C@]2(C(=O)CO)O1` [Flunisolide] registered a difference in excitability in assay [1] of 4.3. Also, the “difference in startle response” value in assay [2] was -3.48. In addition, the “difference in activity during first hour” value in assay [3] came to 6.73. The “difference in habituation” value in assay [4] worked out at 1.9. Moreover, the difference in assay [5] turned out to be 3.28.

Take `COc1cc(C)c(/C=C/C(C)=C/C=C/C(C)=C/C(=O)O)c(C)c1C` [Acitretin]: the difference in excitability in assay [1] stood at 6.34. Also, the “difference in startle response” value in assay [2] was -12.5. Moreover, the “difference in activity during first hour” value in assay [3] was 50.6. In assay [4], the “difference in habituation” value is -15.4. The difference in assay [5] was -20.9.

`COc1ccc(C(=O)CC(=O)c2ccc(C(C)(C)C)cc2)cc1` [Avobenzone] showed a difference in excitability in assay [1] of 3.84. Also, the “difference in startle response” value in assay [2] was -2.54. Further, the “difference in activity during first hour” value in assay [3] is -6.34. Also, in assay [4], the “difference in habituation” value amounted to 4.35. The difference in assay [5] is -2.39.

Consider `CC1=C(C(=O)O)N2C(=O)[C@@H](NC(=O)[C@H](N)c3ccccc3)[C@H]2SC1` [Cephalexin], for which the difference in excitability in assay [1] amounted to 6.31. In addition, in assay [2], the “difference in startle response” value was 7.97. Further, the “difference in activity during first hour” value in assay [3] was found to be 2.55. For the same molecule, the “difference in habituation” value in assay [4] was -0.572. Moreover, the difference in assay [5] was determined as 3.98.

With `COc1cc2c(cc1OC)[C@@H](Cc1cc(OC)c(OC)c(OC)c1)[N+](C)(CCCOC(=O)CC/C=C/CCC(=O)OCCC[N+]1(C)CCc3cc(OC)c(OC)cc3[C@H]1Cc1cc(OC)c(OC)c(OC)c1)CC2` (stereo not given in full) [Mivacurium (chloride)], the difference in excitability in assay [1] was determined as 19.5. Also, the “difference in startle response” value in assay [2] was -7.63. Moreover, in assay [3], the “difference in activity during first hour” value was -16.7. Moreover, the “difference in habituation” value in assay [4] was determined as 4.16. Moreover, the difference in assay [5] is 5.12.

The record behind these values is the supplement of paper PMC10515830.
